As usually defined, the inhibition is the drop in the measured response relative to a control, in per cent.

Calls of active or inactive are those of the source. No rule for the calls is given here.

The text below walks through data of PubChem BioAssay AID1026 (Columbia University Molecular Screening Center, 2008).

In the assay the target is Bifunctional epoxide hydrolase 2 (Homo sapiens) (UniProt P34913). The assay can be described thus: sEH inhibitor concentration-response potency, dose response, biochemical, human sEH, fluorescence, Infinite200 (AID 1026). The note with it: recombinant human sEH, fluorogenic substrate, at 0.2 µM, stronger effect = higher value.
Bifunctional epoxide hydrolase 2 (Homo sapiens), sequence (P34913 whole entry, looked up): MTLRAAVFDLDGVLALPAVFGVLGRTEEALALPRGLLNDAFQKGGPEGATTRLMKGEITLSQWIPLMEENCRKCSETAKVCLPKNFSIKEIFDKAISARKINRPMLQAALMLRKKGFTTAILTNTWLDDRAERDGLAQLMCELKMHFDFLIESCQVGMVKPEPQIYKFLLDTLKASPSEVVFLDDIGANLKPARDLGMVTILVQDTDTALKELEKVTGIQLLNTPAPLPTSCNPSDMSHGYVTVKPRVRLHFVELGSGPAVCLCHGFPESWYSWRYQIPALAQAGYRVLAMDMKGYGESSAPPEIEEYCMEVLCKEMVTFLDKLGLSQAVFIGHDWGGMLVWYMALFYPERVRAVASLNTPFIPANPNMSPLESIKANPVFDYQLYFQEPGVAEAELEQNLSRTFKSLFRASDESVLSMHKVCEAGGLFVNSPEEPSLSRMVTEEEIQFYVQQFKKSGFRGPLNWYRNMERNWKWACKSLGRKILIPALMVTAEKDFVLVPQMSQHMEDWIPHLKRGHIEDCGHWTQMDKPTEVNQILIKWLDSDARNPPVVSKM
On to `COc1ccc(CCN2C(=O)C3C4CC(C5C(C(=O)N/N=C\c6ccc(Cl)cc6)=NOC45)C3C2=O)cc1OC` (centres undefined), for which the inhibition is 67.1% (inactive).
Then `Cc1ccc(Cn2ccc(=O)c(Cc3c(Cl)cccc3Cl)c2C)cc1`, with 63.6% (inactive).
With `CCCOc1cccc(/C=N/NC(=O)c2csc(C)c2C)c1`, the inhibition was 49.7% (inactive).
As for `O=C(NC12CC3CC(CC(C3)C1)C2)N1CCC(O)(c2ccc3c(c2)OCO3)CC1`, the figure is 46% (inactive); as for `O=C(COc1c(F)c(F)c(C(F)(F)F)c(F)c1F)Nc1ccc(N2CCOCC2)c(Cl)c1`, 49.2% (inactive).
As for `CC(Cc1cccs1)NC(=O)Nc1ccc(Cl)cc1` (centres undefined), the figure is 60.6% (inactive).
As to `O=C(N/N=C/c1cccc(O)c1)c1csc2ccccc12`, the inhibition was 54.3% (inactive).
Take `COc1ccc(CNC(=O)/C=C/c2cc3c(cc2Br)OCO3)cc1`: the inhibition was 58.5% (inactive).
For `CCOc1ccc(NC(=O)c2ccc(F)c(S(=O)(=O)N3CCN(c4ccccn4)CC3)c2)cc1`, the inhibition was 64.3% (inactive).
For the molecule `Cc1cccc(NC(=O)Nc2cccc(Oc3c(F)c(F)c(F)c(F)c3F)c2)c1`, the inhibition was 47.7% (inactive).
For `CC(=O)NC1CC2CCCC(C1)N2C(=O)Nc1ccc(Cl)c(C(F)(F)F)c1` (centres undefined), the inhibition was 41.4% (inactive).
As for `O=C(NC1CCCCC1)N1CCCC(c2nc(-c3cccs3)no2)C1` (centres undefined), the inhibition was 65.8% (inactive).
For `CCN(CCNC(=O)C1CCN(Cc2nc(-c3ccc(Cl)cc3)oc2C)CC1)c1ccccc1`, the inhibition was 36.3% (inactive).
In the case of `O=C(Nc1ccc(Cl)c(C(F)(F)F)c1)C1CCCN(S(=O)(=O)c2cnc[nH]2)C1` (centres undefined), the inhibition is 72.5% (inactive).
